Calls of active or inactive are those of the source. The calls were made as follows: active = hit-call score of the fitted dose curve at least 0.9, where 1 is the maximum; inactive = score below 0.9.
Molecular target: Transcriptional activator Myb (Homo sapiens) (UniProt P10242)
Assay: ATG_Myb_CIS: Attagene CIS-FACTORIAL HepG2 Assay for human Myeloblastosis (Myb) Proto-Oncogene Transcription Factor (AID 2282986)
Conditions: HepG2 Attagene CIS-FACTORIAL Myb reporter transcription; actives raise or lower the signal
Method: ATG_CIS is a cell-based, multiplexed-readout assay that uses HepG2, a human liver cell line, with measurements taken at 24 hours after chemical dosing in a 24-well plate.ATG_Myb_CIS is one of 52 assay component(s) measured or calculated from the ATG_CIS assay. It is designed to make measurements of mRNA induction, a form of inducible reporter, as detected with fluorescence intensity signals by Reverse transcription polymerase chain reaction (RT-PCR) and Capillary electrophoresis technology.Data from the assay component ATG_Myb_CIS was analyzed into 1 assay endpoint. This assay endpoint, ATG_Myb_CIS, was analyzed with bidirectional fitting relative to DMSO as the negative control and baseline of activity. Using a type of inducible reporter, measures of mRNA for gain or loss-of-signal activity can be used to understand the reporter gene at the transcription factor-level as they relate to the gene MYB. Furthermore, this assay endpoint can be referred to as a primary readout, because this assay has produced multiple assay endpoints where this one serves a reporter gene function. To generalize the intended target to other relatable targets, this assay endpoint is annotated to the dna binding intended target family, where the subfamily is MYB proteins.
Human liver HepG2 cells are transiently transfected with multiple reporter transcription units (MRTUs) in 6-well plates using FuGene 6 reagent (Roche; 3 ml FuGene/1 mg DNA). The MRTU constructs are regulated by a cis-regulating element (promoter). […] A major difference between the CIS and TRANS system is that in CIS activities of endogenous TFs are measured, whereas the TRANS assay evaluates changes in activities of exogenous, chimeric NR-Gal4 proteins. […] At the end of 24 hour incubation, total RNA was isolated using TriZol reagent (Invitrogen). The isolated RNA is then reverse-transcribed using oligo(dT) primer and Mo-MLV reverse transcriptase (Invitrogen) with DNAse I (Ambion) treatment for 30 min. The one-tenth of the produced cDNA was amplified by PCR using Taq DNA polymerase (Invitrogen) and two reporter sequence-specific primers. The PCR products were fluorescently labeled by primer extension with 6-arboxyfluorescein (6-FAM) 5'-labeled reporter sequence-specific primer (2 min at 95 C, 20 s at 68 C and 10 min at 72 C) and these products were digested with 5U of HpaI (New England Biolabs) for 2h at 37 C. The fragments were purified using Qiaquick PCR columns (Qiagen), analyzed on an ABI 3130xL genetic analyzer (Applied Biosystems) with peak positions identified by using a set of X-rhodamine (ROX)-labeled MapMarker1000 molecular weight standards (BioVentures). The raw capillary electrophoresis data was processed using Attagraph software (Attagene).

Chain of Transcriptional activator Myb (Homo sapiens) (P10242 whole entry, looked up): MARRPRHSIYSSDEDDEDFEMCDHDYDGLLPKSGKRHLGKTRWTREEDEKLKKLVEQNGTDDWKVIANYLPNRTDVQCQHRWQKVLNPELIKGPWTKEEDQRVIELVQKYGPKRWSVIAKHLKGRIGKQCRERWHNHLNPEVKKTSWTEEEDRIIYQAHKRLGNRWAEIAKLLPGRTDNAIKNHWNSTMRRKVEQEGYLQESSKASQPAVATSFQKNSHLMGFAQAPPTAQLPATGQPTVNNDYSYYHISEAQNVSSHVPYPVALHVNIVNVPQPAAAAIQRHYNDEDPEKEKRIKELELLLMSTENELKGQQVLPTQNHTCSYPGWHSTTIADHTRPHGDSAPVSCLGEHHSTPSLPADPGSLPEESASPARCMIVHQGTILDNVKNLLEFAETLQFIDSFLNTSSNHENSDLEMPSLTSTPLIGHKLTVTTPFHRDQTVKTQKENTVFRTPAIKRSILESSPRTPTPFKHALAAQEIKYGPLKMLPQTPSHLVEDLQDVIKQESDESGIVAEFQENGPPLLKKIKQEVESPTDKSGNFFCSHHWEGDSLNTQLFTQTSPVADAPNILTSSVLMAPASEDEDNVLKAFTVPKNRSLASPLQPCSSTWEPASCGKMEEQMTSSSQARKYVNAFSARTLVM

Q: For `COc1cc(C)cc(O)c1`, which outcome is on record?
A: inactive

Q: For `Fc1c(F)c(F)c(Br)c(F)c1F`, which outcome is on record?
A: inactive

Q: Which outcome does the source give for `Cc1ncc([N+](=O)[O-])n1C` here?
A: inactive

Q: `Cc1ccc(Nc2ccc(O)c3c2C(=O)c2ccccc2C3=O)cc1` was tested. Which outcome did it give?
A: inactive

Q: For `O=C(O)c1snc(Cl)c1Cl`, which outcome is on record?
A: inactive

Q: For `O=C1OC2(c3cc(Br)c(O)c(Br)c3Oc3c2cc(Br)c(O)c3Br)c2c(Cl)c(Cl)c(Cl)c(Cl)c21`, which outcome is on record?
A: inactive

Q: For `CCCCCC=CCC(=O)OC`, which outcome is on record?
A: inactive

Q: `CCCCCCCCCCCCCCCC(=O)OC[C@H](O)[C@H]1OC(=O)C(O)=C1O` was tested. Which outcome did it give?
A: inactive

Q: `CC1CCC2CC1C2(C)C` (stereo not given) was tested. Which outcome did it give?
A: inactive

Q: `CC(=O)[C@H]1CC[C@H]2[C@@H]3CC=C4C[C@@H](O)CC[C@]4(C)[C@H]3CC[C@]12C` was tested. Which outcome did it give?
A: inactive

Q: How did the outcome turn out when `CC[Si](OC(C)=O)(OC(C)=O)OC(C)=O` was run?
A: inactive

Q: `CC(CC(C)(C)C)CC(C)(C)CC(C)(C)C` (stereo not given) was tested. Which outcome did it give?
A: inactive

Q: With `COc1nc(C)nc(N)n1` as the compound, how does the outcome read?
A: inactive

Q: How did the outcome turn out when `CCCOCC(C)O` (stereo not given) was run?
A: inactive

Q: Which outcome does the source give for `O=C(COc1ccc(Cl)cc1)N1CCN(Cc2ccc3c(c2)OCO3)CC1` here?
A: inactive

Q: How did the outcome turn out when `O=CCCc1ccccc1` was run?
A: inactive

Q: How did the outcome turn out when `CC1(CO)CN(c2ccccc2)NC1=O` (stereo not given) was run?
A: inactive

Q: For `O=[N+]([O-])c1ccc(Nc2ccc(Nc3ccccc3)c(S(=O)(=O)O)c2)c([N+](=O)[O-])c1`, which outcome is on record?
A: inactive

Q: `O=C(Cl)c1cccc(C(=O)Cl)c1` was tested. Which outcome did it give?
A: inactive

Q: With `c1ccc2c(c1)c1cccc3ccc4cccc2c4c31` as the compound, how does the outcome read?
A: inactive

Q: With `CCCCCCOC(=O)CC` as the compound, how does the outcome read?
A: inactive

Q: For `CCOC(=O)c1ccccc1OC`, which outcome is on record?
A: inactive

Q: How did the outcome turn out when `O=C1c2ccccc2C(=O)N1SC1CCCCC1` was run?
A: inactive

Q: Which outcome does the source give for `CCCCCCCCCCN` here?
A: inactive

Q: With `CC1CCC(C(C)CS)CC1S` (stereo not given) as the compound, how does the AC50 read?
A: 50.5 µM (active)

Q: Which outcome does the source give for `CC(=O)O[C@H](CC(=O)[O-])C[N+](C)(C)C` here?
A: inactive

Q: `CC(C)(N)CO` was tested. Which outcome did it give?
A: inactive

Q: With `C#C[C@]1(O)CC[C@H]2[C@@H]3CCC4=Cc5oncc5C[C@]4(C)[C@H]3CC[C@@]21C` as the compound, how does the AC50 read?
A: 52.5 µM (active)

Q: With `C=CC(=O)OCC(O)COc1ccccc1` (stereo not given) as the compound, how does the outcome read?
A: inactive

Q: Which outcome does the source give for `CCC(=O)OCCC(C)CCC=C(C)C` (stereo not given) here?
A: inactive

Q: How did the AC50 turn out when `O=Cc1ccc(Cl)c([N+](=O)[O-])c1` was run?
A: 144 µM (active)

Q: Which outcome does the source give for `O=C(O)CCCCCCCCCCC(=O)O` here?
A: inactive

Q: How did the outcome turn out when `O=C1CCCCCCCCCCOCCCCO1` was run?
A: inactive

Q: Which outcome does the source give for `Nc1ccc(S(=O)(=O)O)c(N)c1` here?
A: inactive

Q: For `CC(C)c1ccc(C(C)C)cc1`, which outcome is on record?
A: inactive

Q: Which outcome does the source give for `CC(C)OP(=O)(CP(=O)(OC(C)C)OC(C)C)OC(C)C` here?
A: inactive

Q: `CCCCCCCCCCCCCC(=O)O` was tested. Which outcome did it give?
A: inactive

Q: How did the outcome turn out when `O=C(O)COCCN1CCN(C(c2ccccc2)c2ccc(Cl)cc2)CC1` (stereo not given) was run?
A: inactive

Q: Which outcome does the source give for `CC(=O)OCCOC(C)=O` here?
A: inactive

Q: Which outcome does the source give for `CCCCC[Si](OCC)(OCC)OCC` here?
A: inactive

— PubChem BioAssay (EPA / NIEHS)
